Bioassay records (PubChem BioAssay)
PfHsp90 yeast 2: growth inhibition of yeast expressing Plasmodium Hsp90. S. cerevisiae expressing PfHsp90, BacTiter-Glo ATP, 48 h; yeast lacking PDR1 and PDR3 efflux regulators. inhibition, % at 9.4 µM. 0.32% of 310,000 active;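 active = every replicate shows inhibition above about 80%, whatever the replicate mean, limit read from the data; inconclusive = mean inhibition reaches the set limit but some replicate falls short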;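 note: 0% = DMSO neutral controls and 100% = 20 µM radicicol positive controls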
MITF act: activators of MITF-driven TRPM1 promoter activity in SK-MEL-5 cells | activation, % at 12.5 µM | 0.75% of 300,000 active | SK-MEL-5 TRPM1-promoter luciferase, 24 h; % of positive control, neutral wells = 0 | AID 588334;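 active = mean activation of at least 80% with every replicate also reaching 80%; inconclusive = mean reaches 80% but some replicate falls short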;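 note: 0% = neutral control wells and 100% = parthenolide positive control wells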
MITF TRPM1 inh: MITF TRPM1 promoter inhibition in SK-MEL-5 cells; SK-MEL-5 TRPM1 promoter luciferase, 24 h; inhibition, % at 12.5 µM; 0.83% of 330,000 active; AID 488899;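 active = mean inhibition across replicates of 60% or more, whatever share of single replicates reaches that level; inconclusive = some that reach 60%, reason not given; inactive = mean inhibition across replicates below 60%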
Wnt bcat act: activators of Wnt/beta-catenin signaling | Wnt/beta-catenin reporter cell assay, activator, plate reader | activation, % at 9.35 µM | 1.2% of 300,000 active | AID 743398; in the data active = activation above about 30%, passing the limit was not always enough; inconclusive = no clear call, values can overlap the other calls;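 note: 0% = neutral control wells and 100% = positive control wells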
NSD2 HMT inh: blocks human histone methyltransferase NSD2 | inhibition, % at 12.5 µM | 0.54% of 310,000 active | NSD2 peptide methylation, AlphaScreen, 120 min | O96028; in the data active = inhibition above about 50%
Glyco luc inh: blocks N-linked glycosylation in D54 reporter cells. D54 ERlucT glycosylation luciferase reporter, 24 h; percent of 100 nM tunicamycin response. reporter increase, % at 12.5 µM. 0.23% of 360,000 active;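 active = mean luciferase reporter signal, scaled so untreated is 0 and the glycosylation-blocking control 100, at or above a set limit in every replicate; inconclusive = mean reaches the limit but not every replicate does; inactive = mean below the limit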;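 note: luciferase carries N-glycosylation sites so blocking glycosylation raises the light; 0% = median of neutral control wells and 100% = median of 100 nM tunicamycin wells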
* hit, by the source's call; ? = inconclusive; nt = not tested or not shown; + = active, no number. Compounds with a hit are over-represented: about 2.9% of the library has one in this group of screens.

SMILES	PfHsp90 yeast 2	MITF act	MITF TRPM1 inh	Wnt bcat act	NSD2 HMT inh	Glyco luc inh
COc1ccc2cc(C)c3nnc(SCC(=O)Nc4nc(-c5ccc(F)cc5)cs4)n3c2c1	9	-39	38	nt	-1	38*
Cc1ccc(C(=O)CSc2nnc(-c3ccccn3)n2-c2ccccc2)cc1	nt	nt	nt	nt	0	nt
O=[N+]([O-])c1cc([N+](=O)[O-])c2c(=Nc3ccccc3)n(-c3ccccc3)n(O)c2c1	-33	-58	61*	0	21	2
CC(=NNc1nc2ccccc2o1)c1ncccn1	126*	-36	40	-1	33	-11
O=C1C(=O)N(CCN2CCOCC2)C(c2cccnc2)/C1=C(/O)c1ccc(Cl)cc1 (stereo unspecified)	1	2	0	-1	-1	2
Cc1cccc2nc(CSc3ccccc3N)cn12	-4	42	-41	nt	1	-6
CC(=O)N(C)c1ccc(N=Nc2c(C)[nH]n(-c3ccccc3)c2=O)cc1	-6	nt	2	-1	17	2
Cn1ccs/c1=N\C(=O)Nc1ccccc1	-7	91*	-85	27	-5	-5
COc1ccc(-c2csc(NC(=O)CC(C)C)n2)cc1	5	64	-61	53*	1	-3
C=CCC[C@H](Cc1ccc(F)cc1)C(=O)OC[C@H](Cc1c[nH]c2ccccc12)NC(=O)[C@@H](CC=C)CC(=O)N[C@@H](CO)Cc1ccccc1	6	-74	75*	-18	nt	-10
Cc1cc(C)c(S(=O)(=O)/N=C2\C=C(NS(=O)(=O)c3ccccc3)C(=O)c3ccccc32)c(C)c1	22	-22	25	-3	44	5
Cn1c(N)c(S(=O)(=O)N2CCN(c3ccccc3Cl)CC2)c(=O)n(C)c1=O	7	15	-16	-3	-1	-2
CCCc1nc2c3ccccc3ccn2c1CC(C)(C)C	nt	nt	nt	-1	nt	1
Cc1ccc2nc3c(cc(C(N)=S)c(=N)n3CCCOC(C)C)c(=O)n2c1	-4	-1	9	-3	17	37*
O=C(OCc1cc(=O)n2ccsc2n1)c1ccc(O)cc1O	0	54	-45	26	2	-5
COc1ccc(OC)c(S(=O)(=O)NCC2CCN(C(=O)C(=O)c3cccs3)CC2)c1	nt	nt	nt	-4	1	nt
COc1cccc(/C=N/n2c(N)nc3ccccc32)c1OC	-12	90*	-82	27	5	-1
N#C/C(=C\c1ccc(O)cc1)C(=O)NCc1ccccc1	-2	16	-18	3	-1	3
Cn1cc(Cl)c(-c2nc3ccccc3[nH]2)n1	26	57	-53	nt	0	-3
COc1ccc(N2CCN(c3c(S(=O)(=O)c4ccccc4)cnc4ccc(OC)cc34)CC2)cc1	104*	1	-2	4	2	-7
O=C(COc1ccc(Br)cc1)N1CCc2ccccc21	-4	99*	-88	28	-3	-2
COc1ccc2c(c1)CCC1C2=NN(/C(C)=C\C(C)=O)C1c1ccc(F)cc1 (stereo unspecified)	2	27	-27	52*	-2	3
c1csc(-c2nc3ccccc3s2)c1	-12	79	-76	13	-1	-3
Cn1c(=O)c2c(c3ccccc31)OC(C)(C)C=C2	nt	nt	nt	0	nt	nt
Cc1ccc2nc(-c3ccc(NC(=O)CN4CCN(c5ccccn5)CC4)cc3)sc2c1	nt	nt	nt	36*	4	-7
SMILES	PfHsp90 yeast 2	MITF act	MITF TRPM1 inh	Wnt bcat act	NSD2 HMT inh	Glyco luc inh
CN(CC(=O)Nc1ccccc1Cl)C(=O)COC(=O)c1cccs1	-10	-5	5	-5	-4	2
Cc1cccc(NC2=C(NCCO)C(=O)c3ccccc3C2=O)c1	-36	-22	21	3	41	4
Cc1nn(-c2ccccc2)c(Cl)c1/C=N/NC(=O)OC(C)(C)C	1	57	-57	34*	40	-3
CC(C)=CCc1c(O)ccc(C2COc3c(CC=C(C)C)c(O)cc(O)c3C2=O)c1O (stereo unspecified)	106*	nt	nt	0	nt	-3
COc1ccc2nc(Nc3ccccc3OC)sc2c1	5	53	-52	48*	-1	-14
Cc1cc(C)n2cc(CSc3ccc(Cl)cc3)nc2n1	5	8	-5	7	-1	-1
CSCC[C@H](N)C(=O)N1CCC(C(=O)N[C@@H](C)C(=O)NCc2ccc(F)cc2)CC1	5	2	-3	0	nt	2
COc1cccc(C(=O)N/N=C(/c2ccccc2)c2ccccn2)c1	7	-66	66*	-11	15	-11
N#CC(C#N)=c1ccc2c(c1)N1C3=C(CCCC3)CC3CCCCC31N=2 (stereo unspecified)	nt	-36	37	nt	55*	2
